# Keap1-Nrf2 PPI: inhibitors of human Keap1-Nrf2 protein-protein interaction; inhibition, % at 9.4 µM; 340,000 compounds, 0.15% hits; AID 504523; Q14145; Keap1 Kelch-Nrf2 peptide fluorescence polarization, 1536-well; in the data active = inhibition above about 12%;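 also: human Keap1 Kelch domain with fluorescein labeled Nrf2 9mer peptide probe; higher means more block of Keap1 binding to Nrf2 peptide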
# Target sequence (Q14145 whole entry, looked up, the tested form may be a part): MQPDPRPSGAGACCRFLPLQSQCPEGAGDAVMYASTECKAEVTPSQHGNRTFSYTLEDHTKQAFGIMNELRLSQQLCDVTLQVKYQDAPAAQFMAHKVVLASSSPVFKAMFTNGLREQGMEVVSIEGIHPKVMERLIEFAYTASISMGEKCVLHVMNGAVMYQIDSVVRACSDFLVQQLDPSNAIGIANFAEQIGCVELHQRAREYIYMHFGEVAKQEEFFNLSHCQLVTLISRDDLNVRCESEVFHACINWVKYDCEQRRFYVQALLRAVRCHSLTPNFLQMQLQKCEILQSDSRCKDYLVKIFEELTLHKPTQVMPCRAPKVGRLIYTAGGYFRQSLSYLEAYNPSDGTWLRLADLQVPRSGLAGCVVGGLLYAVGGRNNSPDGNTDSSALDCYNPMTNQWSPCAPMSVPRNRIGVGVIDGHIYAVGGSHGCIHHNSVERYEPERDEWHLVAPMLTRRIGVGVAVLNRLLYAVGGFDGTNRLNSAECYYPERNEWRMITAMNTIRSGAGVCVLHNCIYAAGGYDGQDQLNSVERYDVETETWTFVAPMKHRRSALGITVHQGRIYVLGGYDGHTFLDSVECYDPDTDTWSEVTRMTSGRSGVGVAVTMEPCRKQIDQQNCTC
# cardiac RTF act: cardiac RTF calcium sensitization; IANBD-labeled TnC RTF fluorescence at EC20 calcium; 0% EC20 calcium, 100% full calcium; activation, % at 7.2 µM; 340,000 compounds, 0.24% hits; AID 493008;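 active = activation above the mean over all tested compounds plus 3 SD, cut at about 30% in these data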;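 also: rise in fluorescence read as greater calcium sensitivity of cardiac thin filaments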
# RTF Ca sens inh: cardiac RTF calcium desensitization. 340,000 compounds, 0.12% hits. inhibition, % at 7.15 µM. IANBD-labeled cardiac RTF, Ca2+ fluorescence. P19429+P45379;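 active = inhibition above the mean inhibition of all tested compounds plus 3 SD, cut at about 17% in these data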;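 also: assay run at fixed EC70 calcium of 1.6 mM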
# C-LANA FP: inhibitors of KSHV LANA C-terminal domain DNA binding | MBP-C-LANA/FAM-LBS DNA binding, fluorescence polarization | inhibition, % at 9 µM | 340,000 compounds, 0.078% hits;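 active = highest replicate inhibition at or above 60% at 9 µM, even if other replicates fall short; inactive = all replicates below 60% inhibition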
# RTF inh confirm: cardiac RTF calcium sensitivity inhibition, confirmation; reconstituted cardiac thin filaments, calcium sensitivity fluorescence; inhibition, % at 7.15 µM; shares compounds with RTF Ca sens inh; AID 504635; 360 compounds, 8% hits; in the data active = inhibition above about 18%
# A number is an active result; i = inactive; nt = not tested or not shown. Rows were chosen to be rich in hits. Some 0.5% of all compounds tested hit in one or more screens of this group.
SMILES,Keap1-Nrf2 PPI,cardiac RTF act,RTF Ca sens inh,C-LANA FP,RTF inh confirm
NNC(=O)c1cccn(Cc2cccc(C(F)(F)F)c2)c1=O,i,i,i,i,nt
Cc1ccc(S(=O)(=O)OCC(=O)Nc2ccc(C(=O)O)c(O)c2)cc1,i,i,i,62,nt
O=C(Nc1ccc(N=Nc2ccccc2)c(NC(=O)C2CCCO2)c1)C1CCCO1 (stereo unspecified),i,i,21,i,i
O=c1oc2cc(O)c(Cl)cc2c2ccccc12,i,i,i,i,nt
Cc1ccnc(NC(=O)CCc2c[nH]c3ccccc23)c1,i,i,i,i,nt
COc1ccc(C(=O)N/N=C/c2sc3ccccc3c2O)cc1,i,32,i,i,nt
COC(=O)C1CCN(C(=O)c2cc(OC)c(OC)c(OC)c2)CC1,i,i,i,i,nt
CCCOC(=O)c1ccc(NC(=O)c2c(Cl)ccc(Cl)c2OC)cc1,i,i,21,i,i
CCc1ccc(OCC(=O)NNC(=O)c2nn(CC)c(=O)c3ccccc23)cc1,i,i,18,i,i
O=C(c1ccc(N2CCCCC2)c([N+](=O)[O-])c1)N(c1ccccn1)c1ccccn1,i,i,i,i,nt
Cc1nn(Cc2c(F)c(F)c(F)c(F)c2F)c(C)c1NC(=O)c1nn(C)cc1Br,i,i,i,i,nt
Cc1cccc(OCc2nn[nH]n2)c1C,i,165,i,i,nt
O=C(O)COc1ccc(/C=N/NC(=O)c2ccc(-c3csc(Nc4ccc(Cl)cc4)n3)cc2)cc1,i,i,34,i,18
O=S(=O)(O)c1ccc(N2N=C(c3ccccc3)CC2c2ccccc2)cc1 (stereo unspecified),i,i,i,i,nt
O=[N+]([O-])c1ccc2[nH]c(O)c(N=Nc3ccc(F)cc3)c2c1,i,i,i,i,nt
Cc1ccc2nc(SCC(=O)N(CC(C)C)c3c(N)n(Cc4ccccc4)c(=O)[nH]c3=O)[nH]c2c1,i,i,i,i,nt
CCCCNC(=O)CSc1nc2ccc(N3CCOCC3)cc2c(=O)n1Cc1ccc(OC)cc1,i,i,19,i,i
CC12CCC(=O)N1C(C(=O)OCC(=O)Nc1ccc(C(F)(F)F)cc1)CS2 (stereo unspecified),i,i,i,i,nt
CCCOC(=O)c1cc(-c2ccc(/C=C3/C(=O)N(C)C(=O)C(C#N)=C3C)o2)ccc1Cl,i,i,i,i,nt
COc1cc(OC)cc(-c2oc3cccnc3c2C#CCCO)c1,i,i,i,i,nt
Nc1ccc(-c2nc3ccc(N)cc3[nH]2)cc1,i,i,i,i,nt
CCCCCCCCCCC[C@@H](C[C@@H]1OC(=O)[C@H]1CCCCCC)OC(=O)[C@H](CC(C)C)NC=O,i,i,20,i,i
Oc1oc(-c2ccccc2)nc1C=Nc1ccccc1,i,i,i,i,nt
Cc1ccc(-c2nn(-c3ccccc3)cc2C(=O)NCC2CCCO2)cc1 (stereo unspecified),i,i,i,i,nt
COc1ccc(-c2nn(-c3ccccc3)cc2C(=O)NCCCn2ccnc2)cc1,i,i,26,i,i
SMILES,Keap1-Nrf2 PPI,cardiac RTF act,RTF Ca sens inh,C-LANA FP,RTF inh confirm
CC1=CC(C)C(C(=O)O)C(C(=O)N2CCN(C)CC2)C1 (stereo unspecified),i,i,i,i,nt
Nc1nnc(SCC(=O)N2CCN(c3ccccc3)CC2)n1-c1ccccc1,i,i,18,i,i
C[C@@H](C(=O)CC(=O)OC(C)(C)C)[C@@H](O)c1ccccc1,i,i,i,i,nt
Cn1cc(C=O)c2cc(F)ccc21,i,i,i,i,nt
CC(C)(C)n1nnnc1C(c1cccc(C#N)c1)N1CCCCCC1 (stereo unspecified),i,i,23,i,i
CCOC(=O)N1CCC(N(CCN(C)C)C(=S)Nc2ccccc2OCC)CC1,i,i,i,i,nt
CCOC(=O)[C@H](CCc1ccccc1)N[C@@H](C)C(=O)N1C(C(=O)O)C[C@@H]2CCC[C@@H]21 (stereo partly specified),i,i,23,i,i
COc1ccc(N2C(=O)c3cccc4cccc(c34)C2=O)cc1,i,i,i,i,nt
Cc1ccc(NC(=O)CSc2nnc3n2CCCCC3)cc1,i,i,22,i,i
CCN1/C(=C/C=C2/SC(=Nc3cccc4ncccc34)N(C)C2=O)Sc2ccccc21,i,41,i,i,nt
Cc1ccc(-c2cc(C(=O)N/N=C/c3ccco3)[nH]n2)cc1,i,i,17,i,i
CCc1cc2c(CN(C)Cc3ccccc3F)cc(=O)oc2cc1O,i,i,18,i,i
Cc1sc(NC(=O)C2=COCCO2)nc1-c1ccc(F)cc1,i,i,i,i,nt
Cc1ccc(-n2c(SCC(=O)O)nc3sc4c(c3c2=O)CCCC4)cc1,i,i,17,i,i
COc1ccc2cc(C(=O)N/N=C/c3sc4ccccc4c3O)ccc2c1,i,109,i,i,nt
COc1ccc(C(=O)Nc2ccc3cn[nH]c3c2)c(OC)c1,i,i,i,i,nt
COc1ccc(/C=C/c2onc(C)c2S(=O)(=O)N2CCC(C(=O)N3CCCCCC3)CC2)cc1,i,i,i,i,nt
COc1cccc2c1NC(C(=O)O)C1CC=CC21 (stereo unspecified),i,i,19,i,i
Oc1ccc(-c2nc(-c3ccc(F)cc3)c(-c3ccncc3)[nH]2)cc1,i,i,20,i,i
O=C(NCCCN1CCN(Cc2ccccc2)CC1)C1CCN(S(=O)(=O)N2CCC3(CC2)OCCO3)CC1,i,i,18,i,i
O=C(O[C@@H]1OC2COC(=O)c3cc(O)c(O)c(O)c3-c3c(cc(O)c(O)c3O)C(=O)O[C@@H]([C@H]1O)[C@@H]2O)c1cc(O)c(O)c(O)c1,nt,i,130,121,167
CC1(C)Cc2cccc(OCC(O)CNCc3ccccn3)c2O1 (stereo unspecified),i,i,18,i,i
CCOc1ccc(CN(C)C(=O)c2cccnc2OCC)cc1OC,i,i,18,i,i
Cc1ccc(C)c(N(CC(=O)NCc2ccco2)C(=O)CCC(=O)Nc2nccs2)c1,i,i,i,i,nt
CC(C)(C)C1CCc2c(C(=O)NNC(=O)CCCC(=O)O)csc2C1 (stereo unspecified),i,i,17,i,i
SMILES,Keap1-Nrf2 PPI,cardiac RTF act,RTF Ca sens inh,C-LANA FP,RTF inh confirm
Oc1cc2c(cc1O)[C@H]1c3ccc(O)c(O)c3OC[C@@]1(O)C2,i,i,i,i,nt
O=C(C1CCCCN1S(=O)(=O)c1ccccc1[N+](=O)[O-])N1CCOCC1 (stereo unspecified),i,i,18,i,i
CC(C)CCn1c(COc2ccccc2)nn(CCC#N)c1=S,i,i,i,i,nt
NC(=O)c1sc2nc3c(c(-c4ccco4)c2c1N)CCCC3,i,i,i,i,nt
CCN(C[C@H]1N[C@@](Cc2ccccc2)(C(=O)OC)[C@H]2C(=O)N(C)C(=O)[C@@H]12)C(=O)COC,i,i,i,i,nt
O=C(O)c1ccc2c(c1)C1C=CCC1C(c1cc3c(cc1Br)OCO3)N2 (stereo unspecified),i,i,i,i,nt

# Compound activity deposited in PubChem BioAssay by several laboratories.
